IL-1B inflam inh: inhibitors of inflammasome signaling (IL-1 beta secretion); THP-1 LPS/ATP IL-1B secretion, AlphaLISA, 16 h; hits give low values; activity change, % at 57.5 µM; hit rate 4.7% among 360,000; AID 743279; in the data active means activity change below about -50%; inconclusive means mostly about -30% to -49%
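Secreted IL-1B measured by AlphaLISA bead assay after 16 h compound exposure of THP-1 cells; compounds (final up to 57.5 uM) added 1 h before LPS (250 ng/mL) and ATP (1.25 mM) stimulation; lower signal means less secretion.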
HT1080NT lethal: kills 2HG-producing HT-1080-NT fibrosarcoma cells. AID 686970. Potency, µM (titrated, usually from 46.1 µM), without a hit: at the top dose activity, negative = less viability, hits mostly cytotoxic. HT-1080-NT fibrosarcoma viability, CellTiter-Glo ATP luminescence, 48 h. hit rate 1.6% among 360,000;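 further: NT is the 2HG producing partner of a matched IDH1 knockdown line; potency means the concentration at half of the fitted maximal effect; 0% = DMSO-treated cells and -100% = media-only wells without cells; nearly all actives have a fitted effect of over 55% in size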
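750 cells/well, RPMI + 5% FBS; 2 h settle, compound pin-transfer, 48 h at 37 degrees C. CellTiter-Glo 10 min RT, luminescence. Normalized to DMSO and media-only wells.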
HT1080 IDH1KD tx: toxicity to HT-1080 IDH1 knockdown cells (counter line). HT-1080 IDH1 knockdown viability, ATP luminescence, 48 h. Potency, µM (highest dose often 46.1 µM), without a hit: at the top dose activity, negative = toxicity, actives largely listed as cytotoxic. hit rate 2% among 360,000. AID 686971;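 further: potency means the concentration at half of the fitted maximal effect; 0% = DMSO wells and -100% = cell-free medium wells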
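IDH1KD HT-1080 cells, 750/well, RPMI + 5% FBS; compound pinned after 2 h settling; 48 h, 37 °C; CellTiter-Glo luminescence; % activity normalised to DMSO and no-cell wells; curves fitted, classed by r2 and efficacy.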
DT40 TDP1 no CPT: qHTS for Inhibitors of human tyrosyl-DNA phosphodiesterase 1 (TDP1): qHTS in cells in absence of CPT; DT40 Tdp1-/- hTDP1 cells, no CPT, ATP luminescence, 48 h; Potency, µM (top dose mostly 46.2 µM), for inactives: top-dose activity change, negative = growth inhibition, most hits filed as inhibitors; hit rate 15% among 420,000; further: potency means the concentration at half of the fitted maximal effect; nearly all actives have a fitted effect of over 55% in size
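Compound effects on proliferation are scored in DT40 Tdp1-/-;hTDP1 cells in the absence of CPT. ATP levels (CellTiter-Glo luminescence) are recorded after a ≥48 hr, 37 °C incubation.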
DT40 TDP1 CPT: DT40-hTDP1 cell growth loss with CPT | chicken DT40 Tdp1-/-;hTDP1 cells + 20 nM CPT, ATP luminescence, 48 h | Potency, µM (series often up to 46.2 µM), for the others: at the highest dose activity change, negative = growth inhibition, usual class: inhibitors | hit rate 12% among 420,000 | AID 686979; further: potency means the concentration at half of the fitted maximal effect; nearly all actives have a fitted effect of over 55% in size
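Chicken DT40 Tdp1-/- cells stably complemented with human TDP1 were seeded at 400 cells/well in medium containing 20 nM camptothecin, exposed to pin-transferred compounds, and grown at 37 °C for at least 48 hr. Viability was read as ATP luminescence.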
Active calls of the source: *; [ ] = dose if it differs, or a comment. Compounds with a hit are over-represented: about 19% of the library has one in this group of screens. Unless noted, the call rests on the fitted dose curve; in most records, active means well fitted curve in the direction sought with a large enough effect; inconclusive means small, poorly fitted or top-dose-only effect, or another doubt; inactive means no such curve, though single readings can be large; an effect the other way counts as inactive or inconclusive. Unless noted, on the % scale 0 is the no-effect control and ±100 the full control effect.

CCOC(=O)[C@]12CCC=C1N(Cc1ccccc1)C(=O)[C@H](CC(=O)N1CCCCC1)C2 was read as IL-1B inflam inh 7, HT1080NT lethal 16%, HT1080 IDH1KD tx 13%, DT40 TDP1 no CPT inconclusive and DT40 TDP1 CPT 21µM*.
CN(Cc1ccccc1)S(=O)(=O)c1ccc(Cl)c(C(=O)NCCc2ccccn2)c1 was read as IL-1B inflam inh 2, HT1080NT lethal 5%, HT1080 IDH1KD tx -12%, DT40 TDP1 no CPT inconclusive and DT40 TDP1 CPT 16µM*.
Screening CC1(C(=O)Nc2ccc3nc[nH]c3c2)CCN1C(=O)C/C=C/c1ccccc1 (configuration not stated) returned IL-1B inflam inh -21, HT1080NT lethal 1%, HT1080 IDH1KD tx 10%, DT40 TDP1 no CPT inconclusive and DT40 TDP1 CPT inconclusive.
CC(CCc1ccccc1)NC(=O)c1ccc(NC(=O)c2ccccc2)cc1 (configuration not stated) was read as IL-1B inflam inh 4, HT1080NT lethal 16µM*, HT1080 IDH1KD tx 12%, DT40 TDP1 no CPT 10µM* and DT40 TDP1 CPT 15µM*.
Screening Cc1ccc2nsnc2c1S(=O)(=O)N1CCOCC1 returned IL-1B inflam inh 44, HT1080NT lethal 0%[9.24 µM], HT1080 IDH1KD tx -13%, DT40 TDP1 no CPT -8% and DT40 TDP1 CPT -18%.
Screening CS(=O)(=O)NNC(=O)C1Cc2c(ccc3ccccc23)O1 (configuration not stated) returned IL-1B inflam inh 38, HT1080NT lethal 0%, HT1080 IDH1KD tx 0%, DT40 TDP1 no CPT -5% and DT40 TDP1 CPT -12%.
For COc1cccc(N2CCN(C(=O)c3oc4ccccc4c3NC(=O)CCc3cc(OC)no3)CC2)c1 the results were IL-1B inflam inh 10, HT1080NT lethal -27%, HT1080 IDH1KD tx -7%, DT40 TDP1 no CPT inconclusive and DT40 TDP1 CPT -55%.
COc1ccccc1Cn1c(CNS(=O)(=O)c2ccc(CC(C)C)cc2)nc2cccnc21 was read as DT40 TDP1 no CPT 13µM* and DT40 TDP1 CPT 21µM*.
Screening C=CCSc1nccc(-c2nn(-c3ccc(C)cc3)ccc2=O)n1 returned IL-1B inflam inh -25, HT1080NT lethal inconclusive, HT1080 IDH1KD tx inconclusive, DT40 TDP1 no CPT 5.8µM* and DT40 TDP1 CPT 7.3µM*.
For CSc1ccc(/C=C2\C=Cc3ccc([N+](=O)[O-])cc32)cc1 the results were DT40 TDP1 no CPT 11µM* and DT40 TDP1 CPT inconclusive.
For O=c1oc2ccccc2c(N2CCCCC2)c1[N+](=O)[O-] the results were IL-1B inflam inh -50*, HT1080NT lethal 8%, HT1080 IDH1KD tx 14%, DT40 TDP1 no CPT 16µM* and DT40 TDP1 CPT 16µM*.
`CCCOC1(NC(=O)c2ccccc2)C(C)=CC(=O)C=C1C` gave IL-1B inflam inh 20, HT1080NT lethal 22%, HT1080 IDH1KD tx 25%, DT40 TDP1 no CPT inconclusive and DT40 TDP1 CPT 23µM*.
COc1ccc(NC(=O)c2cc(-c3cc(F)ccc3OCC3CCCO3)n[nH]2)cc1OC (configuration not stated) was read as IL-1B inflam inh -81*, HT1080NT lethal -27%, HT1080 IDH1KD tx inconclusive, DT40 TDP1 no CPT 21µM* and DT40 TDP1 CPT inconclusive.
`COc1cc(OC)cc(C(=O)Nc2ccc(NC(=O)c3ccco3)c(C)c2)c1` gave IL-1B inflam inh -21, HT1080NT lethal inconclusive, HT1080 IDH1KD tx 23µM*, DT40 TDP1 no CPT inconclusive and DT40 TDP1 CPT inconclusive.
`O=C(/C=C/c1ccccc1[N+](=O)[O-])Nc1cccc(S(=O)(=O)NC2=NCCCCC2)c1` gave IL-1B inflam inh -16, HT1080NT lethal -21%, HT1080 IDH1KD tx -8%, DT40 TDP1 no CPT 21µM* and DT40 TDP1 CPT inconclusive.
CCOC(=O)c1c(C)[nH]c(C)c1C(=O)COC(=O)c1ccc(S(=O)(=O)N(CC)CC)cc1 was read as IL-1B inflam inh 7, HT1080NT lethal 0%[9.24 µM], HT1080 IDH1KD tx -25%, DT40 TDP1 no CPT -16% and DT40 TDP1 CPT -20%.
`O=C(NCc1ccc(Cl)cc1)C(=O)NCC(c1cccnc1)N1CCN(c2ccc(F)cc2)CC1` (configuration not stated) gave IL-1B inflam inh -1, HT1080NT lethal -12%, HT1080 IDH1KD tx inconclusive, DT40 TDP1 no CPT 8.2µM* and DT40 TDP1 CPT 6.5µM*.
COc1ccc(Cl)cc1NC(=O)CSc1ccc(-c2sc(C)nc2C)nn1 was read as DT40 TDP1 no CPT 10µM* and DT40 TDP1 CPT 13µM*.
`CCOc1cccc(-c2c(C(=O)N/N=C(\C)c3cccs3)nnn2-c2nonc2N)c1` gave IL-1B inflam inh 36, HT1080NT lethal 1%, HT1080 IDH1KD tx -1%, DT40 TDP1 no CPT inconclusive and DT40 TDP1 CPT inconclusive.
Cc1cnc(CNc2ccnc(-c3cccc(NS(C)(=O)=O)c3)n2)cn1 was read as DT40 TDP1 no CPT 0% and DT40 TDP1 CPT 6%.
`COc1ccc(C(=O)NC(=O)CSc2n[nH]c(N)n2)cc1` gave IL-1B inflam inh -3, HT1080NT lethal 15%, HT1080 IDH1KD tx 14%, DT40 TDP1 no CPT 5% and DT40 TDP1 CPT -4%.
`Cc1cc(C)c2cc(CN(CCO)C(=O)Nc3ccc(F)cc3)c(=O)[nH]c2c1` gave HT1080NT lethal -3%, HT1080 IDH1KD tx 2%, DT40 TDP1 no CPT -10% and DT40 TDP1 CPT -27%.
For COc1cc(/C=C/C(=O)NC(=O)c2ccccc2O)ccc1O the results were IL-1B inflam inh -5, HT1080NT lethal -1%, HT1080 IDH1KD tx 4%, DT40 TDP1 no CPT -7% and DT40 TDP1 CPT 3%.
`CC(C)OC(=S)N/C(=N\S(=O)(=O)c1ccccc1)c1ccccc1` gave IL-1B inflam inh 11, HT1080NT lethal 7.1µM*, HT1080 IDH1KD tx 8.9µM*, DT40 TDP1 no CPT -1% and DT40 TDP1 CPT 7%.
Screening COC(=O)C1=C(C)N(Cc2ccc(C)cc2)C(=O)/C1=C\c1cc(OC)c(OC)c(OC)c1 returned IL-1B inflam inh -79*, HT1080NT lethal inconclusive, HT1080 IDH1KD tx 16µM*, DT40 TDP1 no CPT 21µM* and DT40 TDP1 CPT inconclusive.
Screening CCn1nnnc1-c1ccc(OC)c(S(=O)(=O)Nc2ccccc2OC)c1 returned IL-1B inflam inh 8, HT1080NT lethal 4%, HT1080 IDH1KD tx -10%, DT40 TDP1 no CPT -17% and DT40 TDP1 CPT 0%.

Compound activity: PubChem, National Center for Advancing Translational Sciences (NCATS)
